# Measurements: PubChem BioAssay (Tox21)
# Values without a mark were called inactive. Results filed as inconclusive are left out. A call without a number means that no potency is given here. Active and inactive are the calls of the source. Unless noted, the call rests on the fitted dose curve; in most records, active means well fitted curve in the direction sought with a large enough effect in the repeat runs; inconclusive means weak or mixed curves; inactive means no such curve, though single readings can be large; an effect the other way counts as inactive or inconclusive.
# Assays:
# [1] = qHTS assay to identify small molecule agonists of the estrogen receptor alpha (ER-alpha) signaling pathway in the presence of an antagonist - cell viability counter screen (AID 1259386);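 further: series mostly up to about 92 µM; cells exposed to compounds for 22 h at 37 °C before the viability read; nearly all actives have a fitted effect of over 30% in size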
# Outline: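 VM7Luc4E2 cells (endogenous full-length ER-alpha, 4×ERE-luciferase) were held 5 days in phenol red-free medium with 10% charcoal-stripped FBS, plated, then given 10.0nM ICI-182,780 and compounds at 15 concentrations for 22hr at 37C; viability read by CellTiter-Fluor fluorescence.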
# [2] = target: Progesterone receptor (Homo sapiens) (UniProt P06401); experiment: qHTS assay to identify small molecule agonists of the progesterone receptor (PR) signaling pathway (AID 1346784; calls by dose curve; further: nearly all actives have a fitted effect of over 30% in size)
# Outline: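 PR-UAS-bla HEK 293T cells carrying a UAS-driven beta-lactamase reporter were seeded in medium with 2% charcoal-stripped FBS, preincubated 6 hr at 37C, then exposed to compounds in DMSO for 16 hr; agonism was read by LiveBLAzer B/G FRET fluorescence.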
# [3] = target: Progesterone receptor (Homo sapiens) (UniProt P06401); experiment: qHTS assay to identify small molecule antagonists of the progesterone receptor (PR) signaling pathway (AID 1346795; active means well fitted inhibition curve with a large enough effect in the signal ratio in the repeat runs, not every such curve was filed as active; the % refers to the signal ratio; further: potency means the concentration at half of the fitted maximal effect)
# Outline: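 PR-UAS-bla HEK293T cells carrying a UAS-driven beta-lactamase reporter were plated in medium with 2% charcoal-stripped FBS and rested 6 hr at 37C. Compounds were added with 1 nM R5020 (final) for 16 hr, then FRET substrate loaded 2 hr at room temperature.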
# [4] = qHTS assay to identify small molecule antagonists of the progesterone receptor (PR) signaling pathway - cell viability counter screen (AID 1346798); further: series mostly up to about 92 µM; nearly all actives have a fitted effect of over 50% in size
# Outline: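 PR-UAS-bla HEK293T cells in medium with 2% charcoal-stripped FBS were treated with compounds plus R5020 for 16 hr at 37C. Cell viability was then read by CellTiter-Glo luminescence after 30 min at room temperature in the same wells.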
# [5] = qHTS assay to identify small molecule antagonists of the TGF-beta/Smad signaling pathway - cell viability counter screen (AID 1346824); further: nearly all actives have a fitted effect of over 50% in size
# Outline: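 Cytotoxicity counter-screen run in the same wells as the beta-lactamase Smad reporter read: CellTiter-Glo luminescence after 30 min at room temperature. HEK 293T SBE-bla cells had 5 hr compound exposure at 37 C with TGF-beta1 (0.25 ng/mL stock).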
# [6] = qHTS assay to identify small molecule agonists of the TGF-beta/Smad signaling pathway - cell viability counter screen (AID 1346829); further: top concentration of the series differs between compounds; nearly all actives have a fitted effect of over 45% in size
# Outline: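 Same-well cytotoxicity: CellTiter-Glo added after the 2 hr room-temperature beta-lactamase substrate step, luminescence measured 30 min later; cells had 5 hr of compound at 37 C.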
# [7] = qHTS assay to identify small molecule agonists of the TGF-beta/Smad signaling pathway (AID 1346859; active means well fitted activation curve with a large enough effect in the signal ratio in the repeat runs, not every such curve was filed as active; the % refers to the signal ratio; further: series mostly up to about 77 µM)
# Outline: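 HEK 293T cells stably carrying a beta-lactamase reporter driven by the Smad binding element were seeded overnight, exposed to DMSO-dissolved compounds for 5 hr at 37 C, 5% CO2, then loaded with FRET substrate for 2 hr at room temperature.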
# [8] = target: Thyrotropin-releasing hormone receptor (Homo sapiens) (UniProt P34981); experiment: qHTS assay to identify small molecule antagonists of the thyrotropin-releasing hormone receptor (TRHR) signaling pathway (AID 1346877; active means well fitted inhibition curve with a large enough effect in the repeat runs, not every such curve was filed as active; further: series mostly up to about 51 µM)
# Outline: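 TRHR-expressing HEK293 cells were seeded, cultured 18 h at 37 °C, then loaded with calcium dye for 2 h. Compounds were pre-incubated 5 min at room temperature before 1 nM TRH (final) was added, and kinetic fluorescence was recorded for 3 min.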
# [9] = target: Thyrotropin-releasing hormone receptor (Homo sapiens) (UniProt P34981); experiment: qHTS assay to identify small molecule agonists of the thyrotropin-releasing hormone receptor (TRHR) signaling pathway (AID 1346891; calls by dose curve; further: series mostly up to about 58 µM)
# Outline: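 TRHR-expressing HEK293 cells were plated 18 h at 37 °C/5% CO2, loaded with calcium dye 2 h at 37 °C, then given compound in DMSO; fluorescence was read kinetically for 3 min at 1 s intervals.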
# [10] = qHTS assay to identify small molecule agonists of the progesterone receptor (PR) signaling pathway - cell viability counter screen (AID 1346799; calls by dose curve; further: nearly all actives have a fitted effect of over 45% in size; further: potency means the concentration at half of the fitted maximal effect)
# Outline: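 PR-UAS-bla HEK293T cells, 3,000 per well in medium with 2% charcoal-stripped FBS, were preincubated 6 hr at 37C, then exposed to compounds for 16 hr; viability was read as CellTiter-Glo luminescence after 30 min at room temperature.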
# Chain of Progesterone receptor (Homo sapiens) (P06401 whole entry, looked up): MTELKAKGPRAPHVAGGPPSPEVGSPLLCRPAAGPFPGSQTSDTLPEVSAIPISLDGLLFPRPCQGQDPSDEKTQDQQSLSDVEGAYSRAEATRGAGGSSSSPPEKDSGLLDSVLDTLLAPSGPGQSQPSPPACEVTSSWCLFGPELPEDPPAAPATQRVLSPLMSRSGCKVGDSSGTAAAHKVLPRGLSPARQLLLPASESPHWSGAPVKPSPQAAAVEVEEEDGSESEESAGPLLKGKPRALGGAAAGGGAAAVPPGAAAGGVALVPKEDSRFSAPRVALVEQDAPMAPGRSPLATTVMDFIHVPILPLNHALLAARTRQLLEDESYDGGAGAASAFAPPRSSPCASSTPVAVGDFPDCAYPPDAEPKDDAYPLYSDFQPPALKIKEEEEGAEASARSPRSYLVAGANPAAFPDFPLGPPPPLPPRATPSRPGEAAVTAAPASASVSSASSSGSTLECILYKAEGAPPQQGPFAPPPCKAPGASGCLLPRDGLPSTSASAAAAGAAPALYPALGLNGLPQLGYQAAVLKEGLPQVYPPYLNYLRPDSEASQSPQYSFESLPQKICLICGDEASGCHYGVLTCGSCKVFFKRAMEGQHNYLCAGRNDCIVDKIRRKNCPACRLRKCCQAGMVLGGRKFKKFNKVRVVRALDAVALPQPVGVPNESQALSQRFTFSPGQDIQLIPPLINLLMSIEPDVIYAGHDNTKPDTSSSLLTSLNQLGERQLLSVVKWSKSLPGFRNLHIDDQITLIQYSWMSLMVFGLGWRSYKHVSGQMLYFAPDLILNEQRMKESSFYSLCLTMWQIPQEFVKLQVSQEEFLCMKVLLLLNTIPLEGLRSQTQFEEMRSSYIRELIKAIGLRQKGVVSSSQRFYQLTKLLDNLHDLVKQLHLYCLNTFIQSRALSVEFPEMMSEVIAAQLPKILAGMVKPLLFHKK
# Chain of Thyrotropin-releasing hormone receptor (Homo sapiens) (P34981 whole entry, looked up): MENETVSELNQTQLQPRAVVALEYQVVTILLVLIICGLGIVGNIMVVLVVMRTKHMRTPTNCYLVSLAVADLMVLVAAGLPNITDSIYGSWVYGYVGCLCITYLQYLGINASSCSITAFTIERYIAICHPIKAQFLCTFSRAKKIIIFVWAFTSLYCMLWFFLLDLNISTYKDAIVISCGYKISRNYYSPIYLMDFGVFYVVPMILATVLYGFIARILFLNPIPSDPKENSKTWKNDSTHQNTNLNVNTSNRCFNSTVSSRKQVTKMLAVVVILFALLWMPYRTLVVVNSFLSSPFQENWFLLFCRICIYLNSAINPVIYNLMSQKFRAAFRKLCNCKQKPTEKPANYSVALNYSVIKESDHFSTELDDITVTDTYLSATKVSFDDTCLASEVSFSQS
smiles,measurement,setting,value
C=CC(=O)OCCOc1ccccc1,Potency,[1],inactive
same,Potency,[2],inactive
same,Potency,[3],inactive
same,Potency,[4],inactive
same,Potency,[5],inactive
same,outcome,[6],inactive
same,Potency,[7],inactive
same,outcome,[8],inactive
same,Potency,[9],inactive
O=C1OC(=O)C2C3C=CC(C3)C12 (stereo not given),Potency,[1],inactive
same,Potency,[2],inactive
same,Potency,[3],inactive
same,Potency,[4],inactive
same,Potency,[5],inactive
same,outcome,[6],inactive
same,Potency,[7],inactive
same,outcome,[8],inactive
same,Potency,[9],inactive
C=CC1CC2C=CC1C2 (stereo not given),Potency,[1],inactive
same,Potency,[2],inactive
same,Potency,[3],inactive
same,Potency,[10],inactive
same,Potency,[5],inactive
same,outcome,[6],inactive
same,outcome,[8],inactive
same,Potency,[9],inactive
CN(Cc1ccc(C(C)(C)C)cc1)Cc1cccc2ccccc12,Potency,[1],inactive
same,Potency,[2],inactive
same,Potency,[3],inactive
same,Potency,[10],10.6 µM (active)
same,outcome,[6],inactive
same,Potency,[7],inactive
same,outcome,[8],inactive
same,Potency,[9],inactive
COC(C)(C)CCO,Potency,[1],inactive
same,Potency,[2],inactive
same,Potency,[3],inactive
same,Potency,[4],inactive
same,outcome,[6],inactive
same,Potency,[7],inactive
same,outcome,[8],inactive
same,Potency,[9],inactive
CC(C)C[C@H]1C(=O)N2CCC[C@H]2[C@]2(O)O[C@](NC(=O)[C@@H]3C=C4c5cccc6[nH]c(Br)c(c56)C[C@H]4N(C)C3)(C(C)C)C(=O)N12,Potency,[1],inactive
same,Potency,[2],inactive
same,Potency,[3],inactive
same,Potency,[5],inactive
same,outcome,[6],inactive
same,Potency,[7],inactive
same,outcome,[8],inactive
same,Potency,[9],inactive
O=C(O)C(S)C(S)C(=O)O (stereo not given),Potency,[1],inactive
same,Potency,[2],inactive
same,Potency,[3],inactive
same,Potency,[10],inactive
same,Potency,[5],inactive
same,outcome,[6],inactive
same,Potency,[7],inactive
NCC(=O)CCC(=O)O,Potency,[1],inactive
same,Potency,[2],inactive
same,Potency,[3],inactive
same,Potency,[5],inactive
same,outcome,[6],inactive
same,Potency,[7],inactive
CN(C)c1ccc(C(c2ccccc2)c2ccc(N(C)C)cc2)cc1,Potency,[1],inactive
same,Potency,[2],inactive
same,Potency,[3],13.7 µM (active)
same,Potency,[10],inactive
same,Potency,[5],inactive
same,outcome,[6],inactive
same,Potency,[7],inactive
same,outcome,[8],inactive
same,Potency,[9],inactive
CN1CCC(=C2c3ccccc3Sc3ccccc32)CC1,Potency,[1],inactive
same,Potency,[2],inactive
same,Potency,[3],23.7 µM (active)
same,Potency,[10],inactive
same,Potency,[5],inactive
same,outcome,[6],inactive
same,Potency,[7],inactive
same,outcome,[8],inactive
same,Potency,[9],inactive
CC(C)O.CC(C)O.CCOC(=O)/C=C(\C)O.CCOC(=O)/C=C(\C)O.[Ti],Potency,[1],inactive
same,Potency,[2],inactive
same,Potency,[3],inactive
same,Potency,[4],inactive
same,outcome,[6],inactive
same,Potency,[7],inactive
O=C(NCC1CN(c2ccc(N3CCOCC3=O)cc2)C(=O)O1)c1ccc(Cl)s1 (stereo not given),Potency,[1],inactive
same,Potency,[2],inactive
same,Potency,[3],inactive
same,Potency,[4],inactive
same,Potency,[5],inactive
same,outcome,[6],inactive
same,outcome,[8],inactive
same,Potency,[9],inactive
O=[N+]([O-])c1cccc(S(=O)(=O)O)c1,Potency,[1],inactive
same,Potency,[2],inactive
same,Potency,[3],inactive
same,Potency,[5],inactive
same,outcome,[6],inactive
same,Potency,[7],inactive
CCCCCCCC#N,Potency,[1],inactive
same,Potency,[2],inactive
same,Potency,[3],inactive
same,Potency,[4],inactive
same,Potency,[5],inactive
same,outcome,[6],inactive
same,outcome,[8],inactive
same,Potency,[9],inactive
CCCCCCCCCOS(=O)(=O)O,Potency,[1],inactive
same,Potency,[2],inactive
same,Potency,[3],inactive
same,Potency,[10],inactive
same,Potency,[5],inactive
same,outcome,[6],inactive
same,Potency,[7],inactive
same,outcome,[8],inactive
same,Potency,[9],inactive
CCCCO,Potency,[1],inactive
same,Potency,[2],inactive
same,Potency,[3],inactive
same,Potency,[4],inactive
same,outcome,[6],inactive
same,Potency,[7],inactive
CN(C)CCN(Cc1ccc(Cl)cc1)c1ccccn1,Potency,[1],inactive
same,Potency,[2],inactive
same,Potency,[3],inactive
same,Potency,[10],inactive
same,Potency,[5],inactive
same,outcome,[6],inactive
same,Potency,[7],inactive
same,outcome,[8],inactive
same,Potency,[9],inactive
O=P(O)(OCc1ccccc1)OCc1ccccc1,Potency,[1],inactive
same,Potency,[2],inactive
same,Potency,[3],inactive
same,Potency,[5],inactive
same,outcome,[6],inactive
same,Potency,[7],inactive
COc1cc2nc(N3CCN(C(=O)C4COc5ccccc5O4)CC3)nc(N)c2cc1OC (stereo not given),Potency,[1],inactive
same,Potency,[2],inactive
same,Potency,[3],inactive
same,Potency,[10],inactive
same,outcome,[6],inactive
same,Potency,[7],inactive
C=C(C)C(=O)OCCO,Potency,[1],inactive
same,Potency,[2],inactive
same,Potency,[3],inactive
same,Potency,[10],inactive
same,Potency,[5],inactive
same,outcome,[6],inactive
same,Potency,[7],inactive
same,outcome,[8],inactive
same,Potency,[9],inactive
Nc1cc(C(=O)O)c(O)c(S(=O)(=O)O)c1,Potency,[1],inactive
same,Potency,[2],inactive
same,Potency,[3],inactive
same,Potency,[4],inactive
same,outcome,[6],inactive
same,Potency,[7],inactive
same,outcome,[8],inactive
same,Potency,[9],inactive
COc1ccnc(CS(=O)c2nc3ccc(OC(F)F)cc3[nH]2)c1OC (stereo not given),Potency,[1],inactive
same,Potency,[2],inactive
same,Potency,[3],inactive
same,Potency,[4],inactive
same,outcome,[6],inactive
same,Potency,[7],inactive
CC(C)(CO)[N+](=O)[O-],Potency,[1],inactive
same,Potency,[2],inactive
same,Potency,[3],inactive
same,Potency,[10],inactive
same,Potency,[5],inactive
same,outcome,[6],inactive
same,Potency,[7],inactive
same,outcome,[8],inactive
same,Potency,[9],inactive
CCOc1ccc(O)cc1,Potency,[1],inactive
same,Potency,[2],inactive
same,Potency,[3],inactive
same,Potency,[10],inactive
same,Potency,[5],inactive
same,outcome,[6],inactive
same,Potency,[7],inactive
same,outcome,[8],inactive
same,Potency,[9],inactive
CC[N+]1(CC)CCC(=C(c2ccccc2)c2ccccc2)C1C (stereo not given),Potency,[1],inactive
same,Potency,[2],inactive
same,Potency,[3],inactive
same,Potency,[4],inactive
same,outcome,[6],inactive
same,Potency,[7],inactive
NC(N)=NCCC[C@H](N)C(=O)O,"activity change, negative = cytotoxicity",[1],0.856% [at 8.39 µM]
same,activation,[2],-0.127% [at 8.39 µM]
same,"activity change, negative = inhibition",[3],7.3% [at 8.39 µM]
same,"activity change, negative = cytotoxicity",[10],-1.33% [at 8.39 µM]
same,"activity change, negative = cytotoxicity",[6],6.19% [at 6.97 µM]
same,activation,[7],2.75% [at 6.97 µM]
same,"activity, negative = inhibition",[8],-3.14% [at 4.65 µM]
same,activation,[9],0.134% [at 5.23 µM]
